12-LOX inh = ALOX12 (human) lipoxygenase inhibition. AID 1671190. Potency, µM (series often up to 108 µM), for inactives: at the highest dose activity change, negative = inhibition, actives largely listed as inhibitors. purified 12hLO, xylenol orange hydroperoxide absorbance. actives 1.1% (n = 580,000); also: potency is read from the fitted curve at half-maximal effect
Target sequence (P18054 whole entry, looked up): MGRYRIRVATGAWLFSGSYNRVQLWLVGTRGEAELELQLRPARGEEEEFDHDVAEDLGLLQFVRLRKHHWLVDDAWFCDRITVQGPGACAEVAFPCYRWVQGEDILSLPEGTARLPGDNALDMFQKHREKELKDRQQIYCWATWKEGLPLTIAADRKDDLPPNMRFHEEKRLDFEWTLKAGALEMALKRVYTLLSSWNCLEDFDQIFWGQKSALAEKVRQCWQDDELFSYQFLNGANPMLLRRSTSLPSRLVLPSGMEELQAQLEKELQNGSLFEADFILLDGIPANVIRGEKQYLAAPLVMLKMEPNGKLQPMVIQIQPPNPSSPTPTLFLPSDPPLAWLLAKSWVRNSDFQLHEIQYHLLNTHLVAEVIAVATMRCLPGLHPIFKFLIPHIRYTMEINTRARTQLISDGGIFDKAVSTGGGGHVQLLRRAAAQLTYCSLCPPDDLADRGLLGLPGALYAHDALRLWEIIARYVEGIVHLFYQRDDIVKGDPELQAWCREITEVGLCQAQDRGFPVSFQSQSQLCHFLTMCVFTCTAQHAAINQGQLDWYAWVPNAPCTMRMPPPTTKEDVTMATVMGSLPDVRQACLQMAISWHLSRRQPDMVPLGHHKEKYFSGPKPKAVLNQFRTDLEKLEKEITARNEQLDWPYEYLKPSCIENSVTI
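Hydroperoxide product was detected by ferrous iron/xylenol orange as the 573 to 405 nm absorbance ratio. Arachidonic acid at 40 uM (final) was turned over for 30 min at room temperature by 150 nM human 12hLO, pH 7.0 Hepes buffer, after 15 min compound preincubation.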
IL-1B inflam inh = inflammasome signaling inhibition, IL-1 beta readout; THP-1 LPS/ATP IL-1B secretion, AlphaLISA, 16 h; active compounds read low; activity change, % at 57.5 µM; actives 4.7% (n = 360,000); AID 743279; in the data active = activity change below about -50%; inconclusive = mostly about -30% to -49%
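Secreted IL-1B measured by AlphaLISA bead assay after 16 h compound exposure of THP-1 cells; compounds (final up to 57.5 uM) added 1 h before LPS (250 ng/mL) and ATP (1.25 mM) stimulation; lower signal means less secretion.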
TDP1 cell CPT = DT40-hTDP1 cell growth loss with CPT. chicken DT40 Tdp1-/-;hTDP1 cells + 20 nM CPT, ATP luminescence, 48 h. Potency, µM (titrated, usually from 46.2 µM), for the others: top-dose activity change, negative = growth inhibition, most hits filed as inhibitors. actives 12% (n = 420,000). AID 686979; also: potency is read from the fitted curve at half-maximal effect; nearly all actives have a fitted effect of over 55% in size
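Cell growth measured by CellTiter-Glo luminescence after a minimum 48 h, 37 C compound exposure with 20 nM CPT in Tdp1-knockout DT40 cells stably expressing hTDP1, seeded 400/well; qHTS titration format.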
TDP1 cell noCPT = qHTS for Inhibitors of human tyrosyl-DNA phosphodiesterase 1 (TDP1): qHTS in cells in absence of CPT | DT40 Tdp1-/- hTDP1 cells, no CPT, ATP luminescence, 48 h | Potency, µM (doses to about 46.2 µM), for the others: at the top dose activity change, negative = growth inhibition, hits mostly inhibitors | actives 15% (n = 420,000); also: potency is read from the fitted curve at half-maximal effect; nearly all actives have a fitted effect of over 55% in size
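Chicken DT40 Tdp1-/- cells stably complemented with human TDP1 were seeded at 400 cells/well with DMSO in place of 20 nM camptothecin. After compound pinning, cells grew at least 48 hr at 37 °C; viability read by CellTiter-Glo luminescence.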
HT1080-NT tox = kills 2HG-producing HT-1080-NT fibrosarcoma cells; Potency, µM (series often up to 46.1 µM), for inactives: at the top dose activity, negative = less viability, actives largely listed as cytotoxic; AID 686970; HT-1080-NT fibrosarcoma viability, CellTiter-Glo ATP luminescence, 48 h; actives 1.6% (n = 360,000);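 also: NT is the 2HG producing partner of a matched IDH1 knockdown line; potency is read from the fitted curve at half-maximal effect; 0% = DMSO-treated cells and -100% = media-only wells without cells; nearly all actives have a fitted effect of over 55% in size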
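A 48-hour cytotoxicity screen used HT-1080-NT cells plated 2 hours before compound delivery. ATP-based CellTiter-Glo luminescence measured viability, normalized to DMSO and no-cell controls.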
HT1080 IDH1KD tx = HT-1080 IDH1 knockdown cell toxicity (counter line). actives 2% (n = 360,000). Potency, µM (doses to about 46.1 µM), for inactives: top-dose activity, negative = toxicity, most hits filed as cytotoxic. AID 686971. HT-1080 IDH1 knockdown viability, ATP luminescence, 48 h;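 also: potency is read from the fitted curve at half-maximal effect; 0% = DMSO wells and -100% = cell-free medium wells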
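% activity derives from luminescence (CellTiter-Glo), normalised to DMSO and no-cell wells. HT-1080-IDH1KD cells, 750/well, had 48 h compound exposure at 37 °C.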
Numbers without * were called inactive; i = inactive; u = inconclusive; x = no result given; [ ] = remark or other dose. This is one part of a sample in which hits are shown more often than they occur. Unless noted, calls follow the shape of the dose curve; as a rule, active = well fitted curve in the direction sought with a large enough effect; inconclusive = small, poorly fitted or top-dose-only effect, or another doubt; inactive = no such curve, though single readings can be large; an effect the other way counts as inactive or inconclusive. Unless noted, % is scaled to controls: 0 for no effect and ±100 for the full control effect.

SMILES	12-LOX inh	IL-1B inflam inh	TDP1 cell CPT	TDP1 cell noCPT	HT1080-NT tox	HT1080 IDH1KD tx
CCN1CCN(c2nc(N)c([N+](=O)[O-])c(Nc3ccc(C)c(C)c3)n2)CC1	1%	11	u	16µM*	12%	11%
COc1ccc(-c2cn(-c3ccccc3)c(=S)[nH]2)cc1OC	u	-8	0%	9%	-19%	-10%
CN(C)S(=O)(=O)c1cccc(C(=O)NCCNC(=O)c2cccc(S(=O)(=O)N(C)C)c2)c1	0%	-4	-6%	-9%	5%	5%
O=C1C(=O)N(CNc2ccccn2)c2ccccc21	57%	62	2.1µM*	1.6µM*	u	-22%
COC(=O)c1c(NC(=S)NN2CCN(C)CC2)sc2c1CCC(C)C2 (stereo not drawn)	-23%	-69*	u	u	18µM*	16µM*
O=C1COc2ccc(C(=O)CSc3nc4ccccc4c(=O)n3-c3ccc(Cl)c(Cl)c3)cc2N1	-15%	84	23µM*	u	0%	1%
CC(C)(C)C(=O)CSc1nnc(COc2ccc(Cl)cc2)n1-c1ccc(Cl)cc1	-20%	x	x	x	x	x
CCOCCCNC(=O)C1CCCCC1	7%	x	x	x	x	x
N#CCC(=O)Nc1ccc(C(=O)NCCC(c2ccccc2)c2ccccc2)cc1	0%	38	2%	-14%	-3%	-13%
CC[C@H]1CN(C(C)=O)CC[C@H]1CC(=O)Nc1nccs1	27%[176 µM]	x	x	x	x	x
CCCN1CCN(c2cc(C(=O)O)c3cc(NC(=O)C(C)C)ccc3n2)CC1	11µM*	x	x	x	x	x
Cc1ccc(C)c(-c2nc(NC(=O)c3cc(C)on3)sc2C)c1	23%	x	x	x	x	x
S=C1NC2=C(CCc3ccccc32)C(c2ccccc2)N1 (stereo not drawn)	16µM*	x	x	x	x	x
CN1C(=O)CC(C(=O)O)C12CCN(Cc1cnn(C)c1)CC2 (stereo not drawn)	-2%	x	x	x	x	x
CC(CN(C)C)CN1c2ccccc2Sc2ccc(C(F)(F)F)cc21 (stereo not drawn)	x	x	u	17µM*	x	x
S=C(Nc1ccccc1)N1CCC(C2CCN(C(=S)Nc3ccccc3)CC2)CC1	x	-7	-2%	2%	9%	4%
Nc1ccc2cc3ccccc3cc2c1	-24%	-13	u	u	5%	-4%
Cc1ccccc1-n1c(=O)n(Cc2ccccc2)c(=O)c2[nH]cnc21	0%	22	0%	-5%	-2%	-4%
CCC/C=C/c1ccc(CN2C(C)C(=O)N(Cc3cn(CC4CCCCC4)nn3)CCS2(=O)=O)cc1 (stereo not drawn)	0%	30	u	21µM*	-22%	-14%
Cc1c(CCC(=O)N2CCC(C(=O)O)CC2)c(=O)oc2cc3oc4c(c3cc12)CCCC4	-7%	-11	u	15µM*	-1%	-4%
CCc1ccc2[nH]c3nc(SCCN4CCOCC4)nnc3c2c1	-2%	11	u	23µM*	11%	-7%
S=C(NCc1ccccc1)Nc1ccc(Sc2ccc(Br)cc2)cc1	28µM*	x	x	x	x	x
COc1ccc(S(=O)(=O)N(C)C[C@H]2Oc3c(NC(=O)Nc4ccccc4)cccc3C(=O)N([C@H](C)CO)C[C@@H]2C)cc1	-4%	0	u	u	-18%	-8%
COc1ccc(C(C(=O)NC2CCCC2)N(C(=O)c2ccco2)c2ccccc2OC)cc1 (stereo not drawn)	-17%	-6	-19%	u	-1%	-5%
O=C(Nc1nnc(-c2ccc3c(c2)CCCC3)o1)c1ccccc1Cl	19%	6	u	16µM*	-10%	u
SMILES	12-LOX inh	IL-1B inflam inh	TDP1 cell CPT	TDP1 cell noCPT	HT1080-NT tox	HT1080 IDH1KD tx
CC(C)CCC(O)(CCC(C)C)C(=O)NN1CCCCC1	-14%	17	-25%	0%	5%	8%
COc1ccc2c(c1)nc1n2[C@@H](CNCc2ccccc2)COC1	-4%[176 µM]	x	x	x	x	x
FC(F)(F)Sc1ccc(NC(=S)NCc2ccccc2)cc1	40µM*	-88*	u	21µM*	-16%	-26%
Cc1ccc(C(=O)OCC(=O)N2CCOCC2)cc1	-4%	-8	1%	0%	6%	6%
CC(=O)Nc1nc2ccc(CC(=O)N3CCN(c4ccccc4F)CC3)cc2s1	21%	x	x	x	x	x
Cc1ccc(NC(=S)NC(=O)/C=C/c2ccco2)c(O)c1	u	-9	-11%	u	4%	-16%
COc1ccc(C)cc1N(C(=O)c1snc(C(N)=O)c1N)C(C(=O)NC1CCCC1)c1ccc(F)cc1 (stereo not drawn)	-11%	-12	u	16µM*	u	-15%
COC(=O)C1=CN(c2ccc(N3CCOCC3)cc2)C(N)=C(C#N)C1c1ccc(-c2ccccc2)cc1 (stereo not drawn)	-4%	7	7.3µM*	5.8µM*	-2%	-23%
CN(C(=O)CSc1nc2ccc(NC(=O)c3cccc(F)c3)cc2s1)c1ccccc1	-7%	x	8.2µM*	6.5µM*	x	x
Cc1ccc(S(=O)(=O)NN=C2C(=O)C3CCC2C3Cl)cc1 (stereo not drawn)	10µM*	16	6%	-2%	13%	11%
CCc1cccc(NC(=O)CSC2=NS(=O)(=O)c3ccccc32)c1	u	u	2.6µM*	4.1µM*	-9%	1%
CN(CC(=O)Nc1cccc(F)c1)C(=O)CCc1ncc(-c2ccccc2)o1	1%	x	x	x	x	x
COc1cccc(CNC(=O)COc2cccc3c2OC(C)(C)C3)c1	-25%	u	-23%	8%	0%	1%
Nc1cccc(-c2cccc(N)c2)c1	-33%	x	x	x	x	x
Cc1nn(-c2ccccn2)c2c1C(c1ccccc1Cl)C1=C(N2)c2ccccc2C1=O (stereo not drawn)	41%	-14	6.5µM*	4.6µM*	5%	13%
